Assay results taken from PubChem BioAssay (Tox21).
Inconclusive results are not listed. The source made the active and inactive calls. The call rests on the fitted dose curve; in most records, active means well fitted cell-killing curve with a large enough effect in the repeat runs; inconclusive means weak or mixed curves, or effect the other way; inactive means flat fitted curve, though single readings scatter.

experiment: qHTS RealTime-Glo MT Cell Viability Assay in HepG2 cells - 40 hour (AID 1224870); settings: RealTime-Glo luminescence; series mostly up to 76.8 µM; activity change, negative = cytotoxic: at the top concentration; further: nearly all actives have a fitted effect of over 50% in size
Procedure, shortened: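 HepG2 cells (600/well) mixed with RealTime-Glo MT reagent, settled 5 h at 37 C/5% CO2 before compound addition. Nonlytic NanoLuc luminescence from viable-cell prosubstrate reduction read repeatedly during 40 h treatment at 37 C.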
On the % scale 0 is the no-effect control and ±100 the full control effect.

Structure (SMILES)	activity change, negative = cytotoxic
CCOc1ccc(N)c([N+](=O)[O-])c1	-4.75% (inactive)
CN1CCC(=C2c3ccccc3Sc3ccccc32)CC1	-22.4% [at 35.3 µM] (inactive)
CCCCc1nc2cccnc2n1Cc1ccc(-c2ccccc2-c2nnn[nH]2)cc1	5.23% (inactive)
OCCN1CCN(CCCN2c3ccccc3C=Cc3ccccc32)CC1	0.3% [at 35.3 µM] (inactive)
CC(=O)c1ccc2c(c1)N(CCCN(C)C)c1ccccc1S2	-1.75% [at 35.3 µM] (inactive)
COc1ccc(C(=O)Nc2nc3ccccc3c(NCc3ccccc3)c2C#N)cc1	-30.3% (inactive)
CCCCC/C=C\C/C=C\CCCCCCCC(=O)NC(C)c1ccccc1 (centres undefined)	-0.713% [at 35.3 µM] (inactive)
Cc1c(N)cccc1[N+](=O)[O-]	0.727% (inactive)
C[C@H](CCC(=O)O)[C@H]1CC[C@H]2[C@@H]3CC[C@@H]4C[C@H](O)CC[C@]4(C)[C@H]3C[C@H](O)[C@]12C	1.17% (inactive)
CCCCCCCCCCCCCCOS(=O)(=O)O	3% (inactive)
CCCCCCCCCCCCCCCCOS(=O)(=O)O	2.7% [at 35.3 µM] (inactive)
CCOC(=O)COC(=O)c1cc(Oc2ccc(C(F)(F)F)cc2Cl)ccc1[N+](=O)[O-]	-10% (inactive)
CC(C)OC(=O)C(C)N(C(=O)c1ccccc1)c1ccc(F)c(Cl)c1 (centres undefined)	-7.8% (inactive)
CCCCCCCCCCCCCCCCCCOS(=O)(=O)O	0.922% (inactive)
CCCCC(CC)CN1C(=O)C2C3C=CC(C3)C2C1=O (centres undefined)	-9.15% (inactive)
C=CC(=O)OCCOc1ccccc1	2.96% (inactive)
CCCOC(C(=O)OC1CCN(C)CC1)(c1ccccc1)c1ccccc1	-19.1% [at 35.3 µM] (inactive)
CCOC(=O)C1=C[C@]2(CC)CCCN3CCc4c(n1c1ccccc41)[C@@H]32	-5.32% [at 35.3 µM] (inactive)
COc1cc2nc(N(C)CCCNC(=O)C3CCCO3)nc(N)c2cc1OC (centres undefined)	1.78% [at 35.3 µM] (inactive)
